# Source: PubChem BioAssay (EPA / NIEHS)
# Activity calls are given as the source filed them. Rule for the calls: active = hit-call score of the fitted dose curve at least 0.9, where 1 is the maximum; inactive = score below 0.9.
# Key:
# [1] = APR_HepG2_CellLoss_72hr: Apredica 72-hour HepG2 Assay for Cell Loss (AID 2282915); conditions: high-content imaging
# Outline: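 Cell number comes from Hoechst 33342-labelled nuclei, imaged at 20x after 3.7% formaldehyde fixation. Dosing was 0.39–200 uM, ten concentrations in duplicate, 0.5% DMSO final, for 72 h. Bidirectional fit relative to DMSO baseline.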
# [2] = APR_HepG2_P-H2AX_72hr: Apredica 72-hour HepG2 Assay for H2AX Phosphorylation (AID 2282916); conditions: imaging, actives raise or lower the signal;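 note: phospho-histone H2A.x immunostain intensity per cell marking DNA damage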
# Outline: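 Human hepatoma HepG2 cells are dosed across ten concentrations (0.39 to 200 uM, 0.5% v/v DMSO) and incubated 72 hr. Phospho-histone H2A.x is then detected by antibody staining alongside c-Jun and Hoechst, and quantified by automated fluorescence imaging.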
# [3] = APR_HepG2_MitoMembPot_72hr: Apredica 72-hour HepG2 Assay for Mitochondrial Membrane Potential (AID 2282917); conditions: imaging, actives raise or lower the signal
# Outline: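 Membrane potential read by MitoTracker Red CMXRos (250 nM, 30 min, pre-fixation) fluorescence imaging of HepG2 after 72 hr exposure. Ten concentrations, 0.39–200 uM, duplicate wells, 0.5% DMSO; fitted in both directions against DMSO baseline.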
# [4] = APR_HepG2_MicrotubuleCSK_72hr: Apredica 72-hour HepG2 Assay for Microtubule CSK Stabilty (AID 2282919); conditions: HepG2 microtubule cytoskeleton, high-content imaging, actives raise or lower the signal
# Outline: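 High-content imaging of alpha-tubulin staining in fixed HepG2 cells after 72 hr treatment with ten concentrations from 0.39 to 200 uM (0.5% DMSO). Fitting was bidirectional against DMSO; taxol served as positive control.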
# [5] = APR_HepG2_P-H2AX_24hr: Apredica 24-hour HepG2 Assay for H2AX Phosphorylation (AID 2282920); conditions: high-content imaging, actives raise or lower the signal
# Outline: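 HepG2 cells dosed 24 h at 0.39–200 uM (10 points, duplicate, 0.5% DMSO final). Formaldehyde-fixed and permeabilized, then immunostained for phospho-H2A.x with Hoechst. Fluorescence quantified by high-content imaging, fitted bidirectionally versus DMSO.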
# [6] = APR_HepG2_StressKinase_72hr: Apredica 72-hour HepG2 Assay for Stress Kinase (AID 2282921); conditions: HepG2 stress kinase (phospho-c-Jun) imaging, actives raise or lower the signal
# Outline: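 After a 72 h compound treatment spanning 0.39 to 200 uM, formaldehyde-fixed cells are labelled for phosphorylated c-Jun and nuclei, imaged by automated fluorescence microscopy, and activity is fitted in both directions relative to DMSO controls.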
# [7] = APR_HepG2_StressKinase_24hr: Apredica 24-hour HepG2 Assay for Stress Kinase (AID 2282922); conditions: HepG2 stress kinase (phospho-c-Jun) imaging, actives raise or lower the signal
# Outline: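 High-content imaging of phospho-c-Jun immunofluorescence in fixed, permeabilized HepG2 cells after 24 h dosing. Ten concentrations, 0.39 to 200 uM, run in duplicate at 0.5% v/v DMSO; gain or loss of signal versus DMSO.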
# [8] = APR_HepG2_p53Act_72hr: Apredica 72-hour HepG2 Assay for p53 Activation (AID 2282923); conditions: high-content imaging, actives raise or lower the signal;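 note: average cellular p53 protein immunofluorescence intensity in HepG2 cells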
# Outline: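 Imaging-based endpoint: after 72 hr compound exposure (up to 200 uM, 0.5% DMSO), fixed and permeabilized monolayers were labelled with anti-p53 antibody and imaged; signal change in either direction was fitted relative to DMSO controls.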
# [9] = APR_HepG2_MitoMass_72hr: Apredica 72-hour HepG2 Assay for Mitochondrial Mass (AID 2282924); conditions: high-content imaging, actives raise or lower the signal;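 note: MitoTracker Red CMXRos stain intensity per cell imaged as mitochondrial mass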
# Outline: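 Readout is imaged MitoTracker Red (250 nM, 30 min, pre-fixation) signal, fitted bidirectionally against DMSO baseline. Human HepG2 liver cells received compound 0.39–200 uM in duplicate for 72 hr, final DMSO 0.5%.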
structure (smiles),measurement,setting,value
CCCCCCC(=O)OCC,outcome,[1],inactive
same,outcome,[2],inactive
same,outcome,[3],inactive
same,outcome,[4],inactive
same,outcome,[5],inactive
same,outcome,[6],inactive
same,outcome,[7],inactive
same,outcome,[8],inactive
same,outcome,[9],inactive
CCCc1cc(=O)[nH]c(=S)[nH]1,outcome,[1],inactive
same,outcome,[2],inactive
same,outcome,[3],inactive
same,outcome,[4],inactive
same,outcome,[5],inactive
same,outcome,[6],inactive
same,outcome,[7],inactive
same,outcome,[8],inactive
same,outcome,[9],inactive
Oc1ccc2c(c1)OC[C@@H](N1CCC(O)(c3ccc(F)cc3)CC1)[C@H]2O,outcome,[1],inactive
same,outcome,[2],inactive
same,outcome,[3],inactive
same,outcome,[4],inactive
same,outcome,[5],inactive
same,outcome,[7],inactive
same,outcome,[8],inactive
same,outcome,[9],inactive
Cc1cc(=O)[nH]c(=S)[nH]1,outcome,[1],inactive
same,outcome,[2],inactive
same,outcome,[3],inactive
same,outcome,[4],inactive
same,outcome,[5],inactive
same,outcome,[7],inactive
same,outcome,[8],inactive
same,outcome,[9],inactive
Cc1ccc2ncccc2c1,outcome,[1],inactive
same,outcome,[2],inactive
same,outcome,[3],inactive
same,outcome,[4],inactive
same,outcome,[5],inactive
same,outcome,[6],inactive
same,outcome,[7],inactive
same,outcome,[8],inactive
same,outcome,[9],inactive
CNC(=O)[C@H]1O[C@@H](n2cnc3c(NCc4cc(Cl)ccc4OCc4cc(C)no4)ncnc32)[C@H](O)[C@@H]1N,outcome,[1],inactive
same,outcome,[2],inactive
same,outcome,[3],inactive
same,outcome,[4],inactive
same,outcome,[5],inactive
same,outcome,[6],inactive
same,outcome,[7],inactive
same,outcome,[8],inactive
same,outcome,[9],inactive
COc1ccc(S(=O)(=O)N2C(=O)[C@@](c3ccccc3OC)(N3C[C@H](O)C[C@H]3C(=O)N(C)C)c3cc(Cl)ccc32)c(OC)c1,AC50,[1],61 µM (active)
same,AC50,[2],106 µM (active)
same,outcome,[3],inactive
same,outcome,[4],inactive
same,AC50,[5],68.2 µM (active)
same,outcome,[7],inactive
same,AC50,[8],100 µM (active)
same,AC50,[9],65.7 µM (active)
O=C(N[C@@H](Cc1ccccc1)[C@@H](O)C(=O)N1C[C@@H](O)[C@@H](O)C1)c1cc2cc(Cl)ccc2[nH]1,AC50,[1],104 µM (active)
same,AC50,[2],107 µM (active)
same,AC50,[3],97.2 µM (active)
same,outcome,[4],inactive
same,outcome,[5],inactive
same,outcome,[7],inactive
same,AC50,[8],104 µM (active)
same,outcome,[9],inactive
CN1CCN(Cc2cc(-c3ccc4[nH]c(=O)oc4c3)co2)[C@@H](c2ccc(F)cc2)C1,AC50,[1],51.9 µM (active)
same,AC50,[2],41.5 µM (active)
same,AC50,[3],66.8 µM (active)
same,AC50,[4],73.2 µM (active)
same,AC50,[5],62 µM (active)
same,AC50,[6],41.2 µM (active)
same,outcome,[7],inactive
same,AC50,[8],54.8 µM (active)
same,AC50,[9],64.6 µM (active)
COc1ccc(C)cc1N,outcome,[1],inactive
same,outcome,[2],inactive
same,outcome,[3],inactive
same,outcome,[4],inactive
same,outcome,[5],inactive
same,outcome,[6],inactive
same,outcome,[7],inactive
same,outcome,[8],inactive
same,outcome,[9],inactive
CCCCN(CCCC)CCCC,outcome,[1],inactive
same,outcome,[2],inactive
same,outcome,[3],inactive
same,outcome,[4],inactive
same,outcome,[5],inactive
same,outcome,[7],inactive
same,outcome,[8],inactive
same,outcome,[9],inactive
COCCOC[C@H](CC1(C(=O)NC2CCC(C(=O)O)CC2)CCCC1)C(=O)Oc1ccc2c(c1)CCC2 (some centres not stated),outcome,[1],inactive
same,outcome,[2],inactive
same,outcome,[3],inactive
same,outcome,[4],inactive
same,outcome,[5],inactive
same,outcome,[7],inactive
same,outcome,[8],inactive
same,outcome,[9],inactive
NS(=O)(=O)c1cc2c(cc1Cl)NCNS2(=O)=O,outcome,[1],inactive
same,outcome,[2],inactive
same,outcome,[3],inactive
same,outcome,[4],inactive
same,outcome,[5],inactive
same,outcome,[6],inactive
same,outcome,[7],inactive
same,outcome,[8],inactive
same,outcome,[9],inactive
CNCc1cc(F)ccc1Oc1ccc(Cl)c(Cl)c1,AC50,[1],56.9 µM (active)
same,AC50,[2],59.5 µM (active)
same,outcome,[3],inactive
same,outcome,[4],inactive
same,AC50,[5],74.4 µM (active)
same,outcome,[7],inactive
same,AC50,[8],63 µM (active)
same,AC50,[9],178 µM (active)
O=C(O)CCCCC(=O)O,outcome,[1],inactive
same,outcome,[2],inactive
same,outcome,[3],inactive
same,outcome,[4],inactive
same,outcome,[5],inactive
same,outcome,[7],inactive
same,outcome,[8],inactive
same,outcome,[9],inactive
Clc1cc(Cl)c(Cl)cc1Cl,outcome,[1],inactive
same,outcome,[2],inactive
same,outcome,[3],inactive
same,outcome,[4],inactive
same,outcome,[5],inactive
same,outcome,[7],inactive
same,outcome,[8],inactive
same,outcome,[9],inactive
c1cc(-c2ccncc2)ccn1,outcome,[1],inactive
same,outcome,[2],inactive
same,outcome,[3],inactive
same,outcome,[4],inactive
same,outcome,[5],inactive
same,outcome,[6],inactive
same,outcome,[7],inactive
same,outcome,[8],inactive
same,outcome,[9],inactive
Cc1cccc([N+](=O)[O-])c1C,outcome,[1],inactive
same,outcome,[2],inactive
same,outcome,[3],inactive
same,outcome,[4],inactive
same,outcome,[5],inactive
same,outcome,[7],inactive
same,outcome,[8],inactive
same,outcome,[9],inactive
O=c1[nH]cc(F)c(=O)[nH]1,AC50,[1],2.45 µM (active)
same,outcome,[2],inactive
same,outcome,[3],inactive
same,outcome,[4],inactive
same,outcome,[5],inactive
same,outcome,[7],inactive
same,outcome,[8],inactive
same,outcome,[9],inactive
Cc1ccc(C)c(C)c1,outcome,[1],inactive
same,outcome,[2],inactive
same,outcome,[3],inactive
same,outcome,[4],inactive
same,outcome,[5],inactive
same,outcome,[6],inactive
same,outcome,[7],inactive
same,outcome,[8],inactive
same,outcome,[9],inactive
CCCCCCCCCCCCCCCCCC(=O)O,outcome,[1],inactive
same,outcome,[2],inactive
same,outcome,[3],inactive
same,outcome,[4],inactive
same,outcome,[5],inactive
same,outcome,[7],inactive
same,outcome,[8],inactive
same,outcome,[9],inactive
Nc1ccc(S(=O)(=O)c2ccc(N)cc2)cc1,outcome,[1],inactive
same,outcome,[2],inactive
same,outcome,[3],inactive
same,outcome,[4],inactive
same,outcome,[5],inactive
same,outcome,[6],inactive
same,outcome,[7],inactive
same,outcome,[8],inactive
same,outcome,[9],inactive
Nc1ccccc1N,AC50,[1],9.57 µM (active)
same,AC50,[2],38.8 µM (active)
same,outcome,[3],inactive
same,outcome,[4],inactive
same,AC50,[5],45.8 µM (active)
same,outcome,[7],inactive
same,AC50,[8],18.9 µM (active)
same,AC50,[9],16.2 µM (active)
CC(C)(C)c1cc(O)c(C(C)(C)C)cc1O,AC50,[1],51.6 µM (active)
same,AC50,[2],36 µM (active)
same,AC50,[3],104 µM (active)
same,outcome,[4],inactive
same,AC50,[5],79.4 µM (active)
same,outcome,[6],inactive
same,AC50,[7],93.1 µM (active)
same,AC50,[8],12.5 µM (active)
same,outcome,[9],inactive
Cc1c(C(=O)O)c(O)cc2c1C(=O)c1c(O)c([C@@H]3O[C@H](CO)[C@@H](O)[C@H](O)[C@H]3O)c(O)c(O)c1C2=O,outcome,[1],inactive
same,outcome,[2],inactive
same,AC50,[3],40.9 µM (active)
same,outcome,[4],inactive
same,outcome,[5],inactive
same,outcome,[6],inactive
same,outcome,[7],inactive
same,outcome,[8],inactive
same,outcome,[9],inactive
